Results reported in PubChem BioAssay (NCATS).
Inconclusive results are not listed. Active and inactive are the calls of the source. Calls follow the shape of the dose curve; as a rule, active = well fitted curve in the direction sought with a large enough effect; inconclusive = small, poorly fitted or top-dose-only effect, or another doubt; inactive = no such curve, though single readings can be large; an effect the other way counts as inactive or inconclusive.

Experiments:
[1] = qHTS of pediatric cancer cell lines to identify multiple opportunities for drug repurposing: Primary screen for DAOY cells (AID 1347090); also: nearly all actives have a fitted effect of over 55% in size; also: potency is read from the fitted curve at half-maximal effect
Procedure, shortened: (§1)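 Eight- or eleven-point concentration series, 48 h treatment at 37 degrees C in growth media; readout CellTiter-Glo luminescence. Potency and efficacy were taken from the concentration-response curves.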

[2] = qHTS of pediatric cancer cell lines to identify multiple opportunities for drug repurposing: Primary screen for SJ-GBM2 cells (AID 1347091); also: potency is read from the fitted curve at half-maximal effect
Procedure, shortened: as §1

[3] = qHTS of pediatric cancer cell lines to identify multiple opportunities for drug repurposing: Primary screen for A673 cells (AID 1347092); also: nearly all actives have a fitted effect of over 45% in size; also: potency is read from the fitted curve at half-maximal effect
Procedure, shortened: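 A673 cells (500-1,000 cells/well) were treated 48 hours at 37 degrees C with compounds at 11-point (0.78 nM to 46 µM) or 8-point (0.59 nM to 46 µM) dilutions. Viability read by CellTiter-Glo luminescence; concentration-response curves fitted.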

[4] = qHTS of pediatric cancer cell lines to identify multiple opportunities for drug repurposing: Primary screen for SK-N-MC cells (AID 1347093); also: potency is read from the fitted curve at half-maximal effect
Procedure, shortened: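 Metabolically active cells were quantified by ATP-dependent luminescence (CellTiter-Glo, 15 min at room temperature) following 48 h treatment. Cells had been plated at 500-1,000 per well and settled for 5 h beforehand.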

[5] = qHTS of pediatric cancer cell lines to identify multiple opportunities for drug repurposing: Primary screen for NB-EBc1 cells (AID 1347095); also: potency is read from the fitted curve at half-maximal effect
Procedure, shortened: (§2)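 Luminescence from CellTiter-Glo served as readout of metabolically active cells after 48 h compound exposure. Titrations: MIPE 11-point, from 0.78 nM; NPC 8-point, from 0.59 nM (final). Concentration-response curves came straight from the primary screen.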

[6] = qHTS of pediatric cancer cell lines to identify multiple opportunities for drug repurposing: Primary screen for U-2 OS cells (AID 1347096); also: nearly all actives have a fitted effect of over 50% in size
Procedure, shortened: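 Cells (500-1,000/well) in growth media were settled 5 h at 37 degrees C, then given compounds for 48 h. Viability was read as CellTiter-Glo luminescence. Primary runs used MIPE at 11 points (0.78 nM-46 µM) and NPC at 8 points (0.59 nM-46 µM); follow-ups used 11 points.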

[7] = qHTS of pediatric cancer cell lines to identify multiple opportunities for drug repurposing: Primary screen for Saos-2 cells (AID 1347097); also: nearly all actives have a fitted effect of over 40% in size; also: potency is read from the fitted curve at half-maximal effect
Procedure, shortened: as §2

[8] = qHTS of pediatric cancer cell lines to identify multiple opportunities for drug repurposing: Primary screen for SK-N-SH cells (AID 1347098); also: nearly all actives have a fitted effect of over 65% in size; also: potency is read from the fitted curve at half-maximal effect
Procedure, shortened: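 Cells (500-1,000/well) rested 5 h, then received compounds for 48 h; metabolically active cells were measured by CellTiter-Glo luminescence. Final concentrations spanned up to 46 µM (MIPE, 11-point) or 0.59 nM-46 µM (NPC, 8-point) in primary screens, 11-point in follow-ups.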

[9] = qHTS of pediatric cancer cell lines to identify multiple opportunities for drug repurposing: Primary screen for NB1643 cells (AID 1347099); also: nearly all actives have a fitted effect of over 50% in size; also: potency is read from the fitted curve at half-maximal effect
Procedure, shortened: as §2

[10] = qHTS of pediatric cancer cell lines to identify multiple opportunities for drug repurposing: Primary screen for BT-37 cells (AID 1347094); also: potency is read from the fitted curve at half-maximal effect
Procedure, shortened: as §2

Measured: Potency

CNC1[C@H](O)C(O[C@@H]2C(O)C(O[C@H]3O[C@H]([C@@H](C)NC)CC[C@H]3N)[C@@H](N)C[C@H]2N)OC[C@]1(C)O (stereo not given in full)
not listed: [10]
inactive: all other assays above

Cc1ccc(C(=O)N(CCCN)[C@@H](c2oc3cc(Cl)ccc3c(=O)c2Cc2ccccc2)C(C)C)cc1
inactive: [9]
active: [1] 1 nM | [2] 1 nM | [3] 1 nM | [4] 23500 nM | [10] 1 nM | [5] 1 nM | [7] 1 nM

C[C@@H]1O[C@@H](O[C@H]2CC[C@@]3(C)[C@H](CC[C@@H]4[C@H]3C[C@@H](O)[C@]3(C)[C@@H](C5=CC(=O)OC5)CC[C@]43O)C2)C[C@H](O)[C@@H]1O[C@H]1C[C@H](O)[C@H](O[C@H]2C[C@H](O)[C@@H](O)[C@@H](C)O2)[C@H](C)O1 (stereo in doubt)
active: [1] 270 nM | [2] 121 nM | [3] 171 nM | [4] 108 nM | [10] 112 nM | [5] 303 nM | [7] 679 nM | [8] 555 nM | [9] 429 nM

CC1C(=O)OC2C(O)C34C5CC(C(C)(C)C)C36C(OC(=O)C6O)OC4(C(=O)O5)C12O (stereo not given)
active: [3] 18700 nM | [4] 29600 nM | [5] 14800 nM
inactive: [1] | [2] | [6] | [7]

CC(NCCc1ccc(O)cc1)C(O)c1ccc(O)cc1 (stereo not given)
not listed: [9] | [10]
inactive: all other assays above

N=C1SC(=Cc2ccc(-c3ccc4c(c3)C(=O)NC4=O)o2)C(=O)N1c1ccc(Br)cc1
active: [2] 2640 nM | [5] 3720 nM
not listed: [9] | [10]
inactive: all other assays above

CN(C)CCN(Cc1ccc(Cl)cc1)c1ccccn1
active: [1] 29600 nM | [3] 18700 nM | [4] 10500 nM | [9] 14800 nM
inactive: [2] | [10] | [6] | [7]

CC[C@H](C)n1cc(C)c2c(C(=O)NCc3c(C)cc(C)[nH]c3=O)cc(-c3ccc(N4CCNCC4)nc3)cc21
active: [1] 11800 nM | [3] 1480 nM | [4] 590 nM | [10] 19300 nM | [7] 18700 nM | [8] 6070 nM
inactive: [2] | [5]
